“And” between values parts separate entries of the source, which are not always exact repeats. Identical values can stand only once. Compounds without any hit were thinned out: in the full panel of roughly 79,000, 15% have a hit. The source holds several records for some structures; these can differ, active in one and inactive in another. The source made the active and inactive calls. Rule as the data show it: active = growth inhibition above about 70%; inactive = the rest.
Assay: NCI Yeast Anticancer Drug Screen. Data for the mec2-1 strain (AID 157)
Details: S. cerevisiae mec2-1 strain, at 50.0 µM (retest, dose inferred, filed as 5.0), stronger effect = higher value
How it was run: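 mec2-1 yeast strain, carrying an alteration in DNA damage repair or cell cycle control, was exposed to compounds; growth inhibition was measured relative to vehicle-treated controls.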

SMILES | growth inhibition
O=C1/C(=C/c2ccccc2)CCCC1CN1CCCCC1 (centres undefined) | 74% (active)
C#CCN(Cc1ccc2nc(N)[nH]c(=O)c2c1)c1ccc(C(=O)NC(CCC(=O)O)C(=O)O)cc1 (centres undefined) | 92% (active) and 98% (active)
CCOC1(c2cccc([N+](=O)[O-])c2)c2ccccc2Oc2ccccc21 | 23% (inactive)
O=C(O)CNC(=S)Nc1ccccc1 | 85% (active)
N/C(=N/N=C/c1cc(Br)cc(Br)c1O)NO | 99% (active)
C[Si](C)(C)/C=C/CCNC(C#N)c1ccccc1 (centres undefined) | 99% (active)
CCCCCCCCCCCCCCCCOP(=O)(O)OCC(N)C(=O)O (centres undefined) | 99% (active)
CC1=C(C(=O)NCc2ccccc2)C(c2ccccc2)C(C(=O)NCc2ccccc2)=C(C)N1 | 81% (active)
O=[N+]([O-])c1cc(S(=O)(=O)Nc2ccccc2)ccc1Nc1ccccc1 | 96% (active)
COc1cc2ccnc(-c3c4ccccc4c(N)c4c(OC)c(OC)ccc34)c2cc1OC | 33% (inactive)
CCOC(=O)C(Br)C(Br)c1ccccc1Cl (centres undefined) | 100% (active)
CCOC(=O)C1=C(C)NC(C)=C(C(=O)OCCNC(=O)c2ccc(N=[N+]=[N-])cc2)C1c1ccccc1C(F)(F)F (centres undefined) | -46% (inactive)
Cc1cc(C)c(NC(=S)NC(=O)c2ccccc2)cc1C | 4% (inactive)
CNCCCNc1c2ccccc2nc2cccc([N+](=O)[O-])c12 | 97% (active)
COc1c(O)c(C=O)c(Br)c(C=O)c1O | 98% (active)
Cc1c(C)c(C)c(CSC(=N)N)c(C)c1C | 86% (active)
O=C(CSC(=S)N1CCCCC1)Nc1nc2c(s1)CCCC2 | 45% (inactive)
CNC(=O)OCc1c(COC(=O)NC)c(-c2ccc(Cl)cc2)n2c1CCC2 | 6% (inactive)
CC(=O)OC1CC2C(C)(C)C(=O)C=C[C@]2(C)C2CCC3(C)C(=CCC3[C@H](CO)C[C@H](O)C(=O)C(C)(C)O)[C@]12C (some centres undefined) | 12% (inactive)
CCCCCCOC(=O)NCCOC(=O)Nc1ccccc1 | 1% (inactive)

SMILES | growth inhibition
C[C](C)(C)[Ge]([O][Ge]([c]1ccccc1)[c]1ccccc1)([O][Ge]([c]1ccccc1)[c]1ccccc1)[C](C)(C)C | 75% (active)
CCc1c(Cl)c(C)cc(O)c1Cl | 94% (active)
Cc1nc(Nc2ccccc2[N+](=O)[O-])sc1C(=O)CC(=O)C(=O)Nc1c(C(C)C)cccc1C(C)C | 8% (inactive)
O=[N+]([O-])c1cccc2nc3ccccc3c(NCCCn3ccnc3[N+](=O)[O-])c12 | 98% (active)
CCCCCCC(O)CNCc1ccnc2ccc(OC)cc12 (centres undefined) | 43% (inactive)
Cc1c2cccc(Sc3ccccc3)c2c2c3c(cccc13)[S+](c1ccccc1)C2 (centres undefined) | 97% (active)
C=C1CCC(O)C/C1=C/C=C1\CCCC2(C)C1CCC2C(C)CCCC(C)C (centres undefined) | 94% (active)
NC1=NNC2(C(N)=N1)c1ccccc1-c1ccccc12 | 18% (inactive)
COc1cc2cc3c4cc(OC)c(OC)cc4cc[n+]3c(C)c2cc1OC | 83% (active)
COC(=O)NC1C(C)OC(OC2C/C=C(/C)C3C=CC4C(OC5CC(OC6CC(O)C(OC7CC(O)C(OC)C(C)O7)C(C)O6)C(O)C(C)O5)C(C)CC(C)C4C3(C)/C(O)=C3\C(=O)OC4(CC(C)C(CO)=CC4/C=C\2C)C3=O)CC1(C)[N+](=O)[O-] (centres undefined) | 34% (inactive)
O=C1CSC(c2cccc(Cl)c2)N1c1ccc(-c2ccc(-n3c(-c4ccccc4)nc4ccccc4c3=O)cc2)cc1 (centres undefined) | -26% (inactive)
CCOC(=O)C(C(=O)OCC)=P(c1ccccc1)(c1ccccc1)c1ccccc1 | 16% (inactive)
COc1ccc(N=CN(C)C)c(C)c1 | 76% (active)
Cc1cc(S(=O)(=O)Nc2nnc3cnc4ccccc4n23)c(S)cc1Cl | 61% (inactive)
O=C(Oc1ccc2c(c1)CN(Cc1ccccc1)CO2)c1ccccc1 | 3% (inactive)
CN(C)[C@@H]1C(=O)C(C(N)=O)=C(O)[C@@]2(O)C(=O)C3=C(O)c4c(O)cccc4C[C@H]3C[C@@H]12 | 99% (active)
O=[N+]([O-])c1ccc2c(c1)/C(=N/N=C1c3ccccc3Cc3ccccc31)c1cc([N+](=O)[O-])cc([N+](=O)[O-])c1-2 | 96% (active)
Cc1nc2c(Br)cc(Br)cc2c(=O)n1-c1ccccc1NC1OCC(O)C(O)C1O (centres undefined) | 75% (active) and 23% (inactive)
Cc1cc(N(CCOS(C)(=O)=O)CCOS(C)(=O)=O)ccc1C=Nc1ccc(-c2nc(Cc3ccccc3)sc2C)cc1 | 97% (active) and 46% (inactive)
